GALK inhibitor: qHTS Assay for Inhibitors of Human Galactokinase (GALK) | Purified GALK, Kinase-Glo residual ATP luminescence | Potency, µM (top dose mostly 57.5 µM), without a hit: top-dose activity change, negative = inhibition, actives largely listed as inhibitors | 0.007% of 270,000 active | AID 1868, 2009; also: potency is read from the fitted curve at half-maximal effect
Target sequence (P51570 whole entry, looked up): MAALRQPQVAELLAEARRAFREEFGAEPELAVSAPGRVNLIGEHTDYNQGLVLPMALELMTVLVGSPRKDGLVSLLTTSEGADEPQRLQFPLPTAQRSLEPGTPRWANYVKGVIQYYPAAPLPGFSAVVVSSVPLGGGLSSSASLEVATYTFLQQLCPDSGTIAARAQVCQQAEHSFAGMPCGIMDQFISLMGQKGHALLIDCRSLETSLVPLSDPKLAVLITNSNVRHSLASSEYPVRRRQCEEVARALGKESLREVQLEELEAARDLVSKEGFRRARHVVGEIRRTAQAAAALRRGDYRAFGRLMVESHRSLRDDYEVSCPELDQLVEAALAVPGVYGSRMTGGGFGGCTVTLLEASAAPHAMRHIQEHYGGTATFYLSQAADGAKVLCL
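Compounds were pin-transferred into ATP buffer (35 uM final), then GALK plus galactose (5 nM, 100 uM final) was added. After 1 h at room temperature, Kinase-Glo Plus was added and luminescence read after 10 min.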
JMJD2E inh: qHTS Assay for Inhibitors of Human Jumonji Domain Containing 2E (JMJD2E). JMJD2E catalytic domain, FDH-coupled NADH fluorescence (FDH is formaldehyde dehydrogenase). 1.6% of 230,000 active. Lysine-specific demethylase 4E (Homo sapiens), B2RXH2. Potency, µM (top dose mostly 57.1 µM), inactives show top-dose activity change, negative = inhibition, actives largely listed as inhibitors; active = well fitted inhibition curve with a large enough effect, not every such curve was filed as active; inconclusive = small, poorly fitted or top-dose-only effect, or another doubt; inactive = no such curve, though single readings can be large or run the other way;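 also: potency is read from the fitted curve at half-maximal effect; 0% = wells with enzyme and -100% = buffer wells without enzyme; nearly all actives have a fitted effect of over 50% in size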
Eya2 inh: qHTS Assay for Inhibitors of the Phosphatase Activity of Eya2; recombinant Eya2, OMFP fluorescence dephosphorylation (OMFP is methylfluorescein phosphate); Potency, µM (titrated, usually from 76.9 µM), for the others: at the top dose activity, negative = inhibition, actives largely listed as inhibitors; 0.006% of 330,000 active; also: potency is read from the fitted curve at half-maximal effect
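Eya2 protein (added as 0.2 uM solution) was preincubated with compound for 10 min at ambient temperature in 50 mM HEPES pH 7.5, 50 mM NaCl, 5 uM MgCl2, 0.05% BSA, 1 mM DTT. OMFP (added at 50 uM) then reacted 10 min; fluorescence read at 485/525 nm.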
Apoferritin bind: qHTS Assay for Identification of Novel General Anesthetics. apoferritin/1-aminoanthracene competitive binding, fluorescence. Potency, µM (titrated, usually from 77.5 µM), inactives show at the top dose activity change, negative = displacement, hits mostly inhibitors. 0.074% of 350,000 active. AID 485281, 2010. Ferritin light chain (Equus caballus), P02791; also: potency is read from the fitted curve at half-maximal effect; nearly all actives have a fitted effect of over 20% in size
Target sequence (P02791 2-175 limits assumed): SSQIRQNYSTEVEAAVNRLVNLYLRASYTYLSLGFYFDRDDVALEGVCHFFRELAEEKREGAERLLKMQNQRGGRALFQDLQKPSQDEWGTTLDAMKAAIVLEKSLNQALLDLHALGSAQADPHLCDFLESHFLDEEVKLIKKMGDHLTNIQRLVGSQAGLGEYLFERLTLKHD
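Steps: apoferritin (10 uM) was premixed with half-saturated 1-AMA in PBS, compounds were pin-transferred, plates stood 10 min at room temperature, fluorescence was read at 380/535 nm, and curves were fitted with a Hill equation.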
CtBP-E1A inh: qHTS Assay for Inhibitors of the CtBP/E1A Interaction | AlphaScreen GST-E1A/His-CtBP binding, 1536-well; stronger effect = lower value | activity change, % (test concentration not listed) | 0.49% of 340,000 active | AID 651724, 2012 | CtBP / adenovirus E1A interaction (AlphaScreen); in the data active = activity change below about -65%; inconclusive = mostly about -30% to -63%
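In 5 uL wells, 23 nL compound meets equimolar GST-E1A and His-CtBP (5X stock 125 nM each) for 2 h, 37 °C. Beads (5X, 50 ug/mL) then 1 h, 37 °C, dark.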
Six1-Eya2 blk: qHTS Assay for Inhibitors of the Six1/Eya2 Interaction | AlphaScreen GST-Six1/His-Eya2 binding, biochemical; stronger effect = lower value | AID 651725, 2012 | 0.56% of 360,000 active | activity change, % (no concentration beside the values); in the data active = activity change below about -65%; inconclusive = mostly about -30% to -63%
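Homogeneous AlphaScreen proximity assay pairing GST-Six1 with His-tagged Eya2 (added as 5X mix: 250 nM and 500 nM) in 50 mM Tris pH 8.0, 300 mM NaCl, 1 mM TCEP. Glutathione donor and nickel acceptor beads; 1 h, 37 °C, dark.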
* hit, by the source's call; ? = inconclusive; · = not tested or not shown; [ ] = dose if it differs, or a comment. The entries come from a sample that favours hits as a whole. Unless noted, calls follow the shape of the dose curve; as a rule, active = well fitted curve in the direction sought with a large enough effect; inconclusive = small, poorly fitted or top-dose-only effect, or another doubt; inactive = no such curve, though single readings can be large; an effect the other way counts as inactive or inconclusive. Unless noted, % is scaled to controls: 0 for no effect and ±100 for the full control effect.

SMILES	GALK inhibitor	JMJD2E inh	Eya2 inh	Apoferritin bind	CtBP-E1A inh	Six1-Eya2 blk
CC(C)(C)C1CCc2c(sc(NC(=O)c3cc4ccccc4c(=O)o3)c2C(N)=O)C1 (stereo not given)	·	·	·	0%	·	·
Cn1cc(Br)c(C(=O)Nc2sc3c(c2C(N)=O)CCC3)n1	0%	-2%	-10%	-4%	-79*	-71*
Cc1ccc(NC(=O)Cn2nc(-c3ccccc3)nc(Cc3ccccc3)c2=O)cc1	·	·	·	-10%	·	·
Cc1ccsc1/C=N/n1c(-c2ccccn2)n[nH]c1=S	2%	-4%	-11%	1%	?	-78*
CC(=O)Nc1ccn(C2OC(C(COC(C)=O)NC(=O)C(COCc3ccccc3)NC(=O)OC(C)(C)C)C(OC(C)=O)C2OC(C)=O)c(=O)n1 (stereo not given)	·	·	·	-6%	·	·
C(=C\c1ccco1)/C=N/n1cnnc1	5%	14µM*	-5%	-2%	-5	-3
COc1cccc(NC(=O)c2ccc(NC(=O)C3CC(=O)OC34CCCCC4)cc2)c1 (stereo not given)	0%	8%	7%	-15%	-80*	?
CC1CCCCN1S(=O)(=O)c1ccc(NC(=O)c2cccc(-n3cnnn3)c2)cc1 (stereo not given)	3%	-10%	-5%	?	-6	-9
CC1CC=CC2C1C(=O)N(Cc1ccccc1)C2c1ccc(-c2ccoc2)cc1F (stereo not given)	·	·	·	-10%	·	·
CCc1c(C)sc(NC(=O)CC#N)c1C#N	0%	?	4%	-12%	-67*	?
Cc1nc2cc(NCc3ccccc3O)ccc2n1Cc1ccccc1	4%	40µM*	-3%	-6%	0	-14
CCc1ccc(OCc2ccccc2C(=O)Nc2ccc3nc(C)cc(N)c3c2)cc1	·	·	·	-21%	·	·
CCC1CCCCN1S(=O)(=O)c1ccc(NC(=O)CSc2ncccc2C(=O)O)cc1 (stereo not given)	8%	3%	15%	?	5	-83*
COc1ccc(CC(N)c2csc(Nc3ncccn3)n2)cc1 (stereo not given)	·	·	·	·	-80*	-71*
O=S(=O)(O)c1cc(O)c2c(O)c(N=Nc3cc(Cl)ccc3O)c(S(=O)(=O)O)cc2c1	16%	·	?	5%	-95*	-75*
CCCC[C@@H]1C[C@H]1C(NC(=O)c1ccco1)c1ccccc1C(F)(F)F (stereo not given in full)	·	-2%	·	?	·	·
O=c1[nH]c2ccc(Cl)cc2c(-c2ccccc2)c1CN1CCOCC1	0%	?	1%	?	-81*	-73*
CC1=C(c2ccccc2)[N+](=O)C2(CCCC2)N1[O-]	3%	-2%	11%[15.4 µM]	-8%	-7	6
COc1ccc(S(=O)(=O)/N=C2\C=C(Nc3ccc(O)cc3)C(=O)c3ccccc32)cc1	1%	·	-16%	-11%	-88*	?
COc1cc([N+](=O)[O-])cc(/C=N/NC(=O)CSc2ccccn2)c1O	·	20µM*	-6%	-7%	-91*	-82*
CCOC(=O)CSc1nnc2c3ccccc3n(CC)c2n1	0%	·	-6%	-4%	-3	1
COc1ccc(CC(N)c2csc(Nc3ccc(C(C)=O)cc3)n2)cc1 (stereo not given)	·	·	·	·	-12	-25
CN(C)c1ccc(N=Nc2cccc3ccoc23)cc1	-1%	-8%	-15%	-18%	·	-65*
CC(=O)OC[C@@]1(O)C[C@@]23CC[C@@H]4c5ccoc5CC[C@@]4(C)[C@@H]2CCC1C3	·	-7%	·	·	·	·
O=C1CSC(=S)N1/N=C/c1ccc(O)c(O)c1O	-3%	2.2µM*	?	2%	-94*	-91*
SMILES	GALK inhibitor	JMJD2E inh	Eya2 inh	Apoferritin bind	CtBP-E1A inh	Six1-Eya2 blk
CC(OCc1ccccc1)C(NC(=O)OC(C)(C)C)C(=O)NC1COC2CC(n3ccc(=O)[nH]c3=O)OC12 (stereo not given)	·	·	·	0%	·	·
Cc1ccc(N=C2NC(=O)/C(=C/C=C/c3ccco3)S2)cc1	1%	25µM*	2%	?	-5	?
Cc1ccc(C)c(NC(=O)CCc2ccc(C)o2)c1	5%	·	-4%	-9%	·	3
COc1ccc(-n2nnnc2SCC(N)=O)cc1	1%	-6%	7%	-4%	-1	0
O=C(Oc1cncc(Cl)c1)c1ccco1	1%	5%	1%	-5%	1	-17
Cc1cccc(C(=O)NCC(=O)OCc2cc(=O)n3nc(C4CCCCC4)sc3n2)c1	·	·	·	2%	·	·
O=C(NCCCn1ccnc1)C(=O)NCC1OCCN1S(=O)(=O)c1ccc(F)cc1 (stereo not given)	·	12%	-7%	-2%	-73*	-77*
COC(=O)c1c(N)n(-c2ccc(N3CCOCC3)cc2)c2nc3ccccc3nc12	2%	18µM*	1%[15.4 µM]	?	·	·
COc1ccc(O)c(/C=N/NC(=O)c2ccc(N3CCCC3=O)cc2)c1	-1%	·	-3%	-10%	-71*	?
Cc1cc(C)cc(OCC(=O)NNC(=O)c2ccccn2)c1	·	·	26%	·	·	-68*
COc1cc2cc(-c3ccc(OC)c(OC)c3C)nc(N)c2cc1OC	·	·	·	·	-13	-23
Cc1noc(Cn2c(=O)c3ccccc3n(CC(=O)Nc3cc(Cl)ccc3C)c2=O)n1	·	·	·	-3%	·	·
CCN(CC)c1ccc(/C=N/NC(=O)c2cccc(S(=O)(=O)N3CCOCC3)c2)c(O)c1	-1%	?	12%	14%	?	?
Cc1cc(=O)[nH]c(N/N=C/c2ccc(-c3ccc([N+](=O)[O-])cc3)o2)n1	-1%	·	-10%	-7%	-74*	-71*
Oc1c(Cl)cc(CN2CCCCC2)c2cccnc12	-1%	·	4%	-12%	·	·
COc1ccc(C=C(C#N)C(=O)c2ccccc2)cc1	·	·	·	·	7	14
Oc1ccc(Cl)cc1N=Nc1ccccc1	0%	·	16%	-7%	·	-17
COc1ccc(N2CCN(C3CCCN(S(=O)(=O)c4ccc(C)cc4C)C3)CC2)cc1 (stereo not given)	-9%	·	-3%	-10%	-66*	?
Cc1cc2c(nc1C)CCCN2C[C@H](O)CN1CCCc2nc(-c3ccc(Br)cc3)ccc21	·	·	·	3%[15.3 µM]	·	·
NS(=O)(=O)c1ccc(N=Nc2c(=O)[nH]n3c(=O)c4c([nH]c23)CCCC4)cc1	3%	28µM*	?	?	-10	-12
Cc1ccc(C)c(N2CCN(C(=O)CCc3c(C)nn(-c4ccc(N5CCCC5)nn4)c3C)CC2)c1	·	·	·	0%	·	·
CCOC(=O)Cc1c(C)nc2c(-c3ccc(OC)c(OC)c3)c(C)nn2c1C	·	·	·	-13%	·	·
O=C(O)Cc1ccccc1C(=O)O	-3%	-4%	12%	10%	3	6

Screening results (PubChem)
